PubChem BioAssay (NCATS)
Inconclusive results are not listed. The source made the active and inactive calls. The call rests on the fitted dose curve; in most records, active means well fitted curve in the direction sought with a large enough effect; inconclusive means small, poorly fitted or top-dose-only effect, or another doubt; inactive means no such curve, though single readings can be large; an effect the other way counts as inactive or inconclusive.

System: Nanoluciferase (engineered Oplophorus gracilirostris luciferase)
Assay: Primary Nanoluciferase (NLuc) qHTS assay for identification of artifact compounds. (AID 1845222); further: potency means the concentration at half of the fitted maximal effect;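 on activity, negative = inhibition: NLuc secreted into diluted conditioned medium of S16 cells; 0% = DMSO and -100% = no enzyme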
Settings: NLuc-conditioned medium, Nano-Glo luminescence, 5 min; series mostly up to 54.1 µM; activity, negative = inhibition: at the top concentration
Outline: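 Concentration-response data were obtained by luminescence after 5 min with Nano-Glo substrate at 1:100. The enzyme was diluted S16 NLuc-expressing cell medium, preincubated with compound for 15 min at RT. Curves were fitted with a 4-parameter Hill model.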

Row | SMILES | activity, negative = inhibition | Potency
1 | CN(C)c1cccc(-c2c3c(=O)n(-c4ccccc4Cl)[nH]c3cc(=O)n2C)c1 | -5.26% (inactive) | 
2 | NCc1c[nH]c(=S)n1C1CCc2c(F)cc(F)cc2C1 (centres undefined) | -1.07% (inactive) | 
3 | Cc1ccc2c(c1)C=Cc1cc(C)ccc1C2c1cn(Cc2ccc(C(=O)Nc3nn[nH]n3)o2)c(=O)[nH]c1=S | 4.29% (inactive) | 
4 | CC(=O)N[C@H]1CCN(c2ccc(C3=NOC(CN[S+](=O)([O-])C(C)C)C3)cc2F)C1 (some centres undefined) | 0.245% (inactive) | 
5 | C[C@H]1[C@H](C)CC[C@]2(C(=O)O)CC[C@]3(C)C(=CC[C@@H]4[C@@]5(C)C[C@@H](O)[C@H](O)[C@@](C)(CO)[C@@H]5CC[C@]43C)[C@H]12 | 3.17% (inactive) | 
6 | C/C=C/C=C/C=C/C(=O)O[C@@H]1C=C(CO)C(O)(C(=O)O)[C@@]2(C)CCCC(C)(C)[C@H]12 (some centres undefined) | -8.09% [at 25.7 µM] (inactive) | 
7 | CCOC(=O)[C@H](CCc1ccccc1)N[C@@H](C)C(=O)N1C2CCCCC2C[C@H]1C(=O)O (some centres undefined) | 1.06% (inactive) | 
8 | NC(=O)c1cccc(-c2cc(O)cc(OC(=O)NC3CCCCC3)c2)c1 | -3.68% [at 25.7 µM] (inactive) | 
9 | C#C[C@]1(O)CC[C@H]2[C@@H]3CCC4=C/C(=N/O)CC[C@@H]4[C@H]3CC[C@@]21CC | 4.89% (inactive) | 
10 | COc1cccc(-c2ccc([C@@H](Oc3cc(-c4ccc(C[C@H](N)C(=O)O)cc4)nc(N)n3)C(F)(F)F)cc2)c1 | 0% (inactive) | 
11 | CC(C)c1nc(N(C)S(C)(=O)=O)nc(-c2ccc(F)cc2)c1/C=C/[C@@H](O)C[C@@H](O)CC(=O)O | 1.11% (inactive) | 
12 | CC(C)C(=O)c1cn(CC(=O)COc2ccc(Oc3ccccc3)cc2)c2ccc(C(=O)O)cc12 |  | 6.01 µM (active)

System: not listed separately
Assay: Primary redox qHTS assay for identification of artifact compounds. (AID 1845223);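 further: 0% = DMSO and 100% = reference compound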
Settings: Amplex Red/HRP redox cycling with DTT, fluorescence; series mostly up to 53.8 µM; redox activity (% of DA3003): at the top concentration
Outline: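 Redox-cycling detection via DTT (250 uM final) oxidation coupled to Amplex Red (25 uM)/HRP (250 mU/mL) in HBSS. 15 min preincubation plus 30 min after DTT, room temperature. Ex/Em 525/598 nm; 4-parameter Hill fit against DMSO and 10 uM DA3003.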

Row | SMILES | redox activity (% of DA3003)
13 | CN(C)c1cccc(-c2c3c(=O)n(-c4ccccc4Cl)[nH]c3cc(=O)n2C)c1 | -4.71% (inactive)
14 | NCc1c[nH]c(=S)n1C1CCc2c(F)cc(F)cc2C1 (centres undefined) | -3.81% (inactive)
15 | CC(=O)N[C@H]1CCN(c2ccc(C3=NOC(CN[S+](=O)([O-])C(C)C)C3)cc2F)C1 (some centres undefined) | 12.2% (inactive)
16 | NC(=O)c1cccc(-c2cc(O)cc(OC(=O)NC3CCCCC3)c2)c1 | 8.8% [at 25.6 µM] (inactive)
17 | C#C[C@]1(O)CC[C@H]2[C@@H]3CCC4=C/C(=N/O)CC[C@@H]4[C@H]3CC[C@@]21CC | 0.362% (inactive)
18 | COc1cccc(-c2ccc([C@@H](Oc3cc(-c4ccc(C[C@H](N)C(=O)O)cc4)nc(N)n3)C(F)(F)F)cc2)c1 | 9.33% (inactive)
19 | CC(C)C(=O)c1cn(CC(=O)COc2ccc(Oc3ccccc3)cc2)c2ccc(C(=O)O)cc12 | 11.2% (inactive)
